From PubChem BioAssay (Tox21)
Results filed as inconclusive are left out. Activity calls are given as the source filed them. Unless noted, calls follow the shape of the full dose curve.

How the values were obtained:
[1] = qHTS assay to identify small molecule agonists of the peroxisome proliferator-activated receptor delta (PPARd) signaling pathway - cell viability counter screen (AID 743211; active = well fitted curve in the direction sought with a large enough effect in the repeat runs; an effect the other way counts as inactive or inconclusive; also: nearly all actives have a fitted effect of over 55% in size)
Method in brief: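 Luminescent ATP viability assay (CellTiter-Glo, 30 min RT) in UAS-bla HEK293H cells carrying the PPAR delta reporter construct, 3000 cells/well, after a 17 h compound treatment at 37 C.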

[2] = qHTS assay to identify small molecule antagonists of the peroxisome proliferator-activated receptor delta (PPARd) signaling pathway - cell viability counter screen (AID 743213; active = well fitted curve in the direction sought with a large enough effect in the repeat runs; an effect the other way counts as inactive or inconclusive; also: nearly all actives have a fitted effect of over 50% in size)
Method in brief: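 In this counter screen, HEK293H cells carrying a UAS-beta-lactamase reporter are co-treated with test compounds and 300 nM L165041 (final) for 17 h at 37 C; cell viability is quantified by CellTiter-Glo luminescence.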

[3] = target: Bile acid receptor (Homo sapiens) (UniProt Q96RI1); test: qHTS assay to identify small molecule antagonists of the farnesoid-X-receptor (FXR) signaling pathway (AID 743217; active = well fitted inhibition curve with a large enough effect in the signal ratio in the repeat runs, not every such curve was filed as active; the % refers to the signal ratio)
Bile acid receptor (Homo sapiens), sequence (Q96RI1 whole entry, looked up): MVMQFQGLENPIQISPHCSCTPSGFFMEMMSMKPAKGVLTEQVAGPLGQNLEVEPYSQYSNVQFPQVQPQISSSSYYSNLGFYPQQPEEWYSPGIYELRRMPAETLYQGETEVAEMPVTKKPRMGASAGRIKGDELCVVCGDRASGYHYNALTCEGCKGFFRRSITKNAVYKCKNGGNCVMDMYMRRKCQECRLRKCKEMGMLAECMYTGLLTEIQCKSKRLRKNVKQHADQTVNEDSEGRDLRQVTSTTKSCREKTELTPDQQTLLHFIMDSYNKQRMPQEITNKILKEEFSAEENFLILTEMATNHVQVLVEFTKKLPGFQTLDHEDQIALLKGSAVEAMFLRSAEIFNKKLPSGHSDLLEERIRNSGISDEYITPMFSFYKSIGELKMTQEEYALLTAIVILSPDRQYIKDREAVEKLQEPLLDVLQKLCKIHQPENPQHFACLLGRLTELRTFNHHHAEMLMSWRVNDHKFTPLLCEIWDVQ
Method in brief: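 FRET fluorescence after 2 h room-temperature LiveBLAzer loading gives the readout. Prior step: FXR-bla HEK 293T cells, seeded and incubated 5 h, received test compounds plus 50 uM final CDCA for 16 h at 37 °C.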

[4] = qHTS assay to identify small molecule agonists of the farnesoid-X-receptor (FXR) signaling pathway - cell viability counter screen (AID 743218; active = well fitted curve in the direction sought with a large enough effect in the repeat runs; an effect the other way counts as inactive or inconclusive; also: nearly all actives have a fitted effect of over 45% in size)
Method in brief: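 Readout: CellTiter-Glo luminescence, 30 min RT, multiplexed after the FXR-bla FRET reading. HEK 293T FXR-UAS-bla cells received compound 5 h post-plating and were incubated 16 h at 37 C.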

[5] = target: Bile acid receptor (Homo sapiens) (UniProt Q96RI1); test: qHTS assay to identify small molecule agonists of the farnesoid-X-receptor (FXR) signaling pathway (AID 743220; active = well fitted activation curve with a large enough effect in the signal ratio in the repeat runs, not every such curve was filed as active; the % refers to the signal ratio)
Method in brief: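 FXR-UAS-bla HEK 293T cells carrying a UAS-driven beta-lactamase reporter were plated for 5 h at 37C/5% CO2, then exposed to DMSO-dissolved Tox21 10K compounds for 16 h at 37C. A LiveBLAzer B/G FRET substrate was loaded for 2 h at room temperature before fluorescence reading.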

[6] = qHTS assay to identify small molecule antagonists of the farnesoid-X-receptor (FXR) signaling pathway - cell viability counter screen (AID 743221; active = well fitted cell-killing curve with a large enough effect in the repeat runs, not every such curve was filed as active; also: nearly all actives have a fitted effect of over 50% in size)
Method in brief: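 In GeneBLAzer FXR-UAS-bla HEK 293T cells stimulated with 50 uM chenodeoxycholic acid (final), compounds acted for 16 h at 37 C. Viability was assessed afterwards by CellTiter-Glo luminescence.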

[7] = target: Vitamin D3 receptor (Homo sapiens) (UniProt P11473); test: qHTS assay to identify small molecule agonists of the vitamin D receptor (VDR) signaling pathway (AID 743222)
Vitamin D3 receptor (Homo sapiens), sequence (P11473 whole entry, looked up): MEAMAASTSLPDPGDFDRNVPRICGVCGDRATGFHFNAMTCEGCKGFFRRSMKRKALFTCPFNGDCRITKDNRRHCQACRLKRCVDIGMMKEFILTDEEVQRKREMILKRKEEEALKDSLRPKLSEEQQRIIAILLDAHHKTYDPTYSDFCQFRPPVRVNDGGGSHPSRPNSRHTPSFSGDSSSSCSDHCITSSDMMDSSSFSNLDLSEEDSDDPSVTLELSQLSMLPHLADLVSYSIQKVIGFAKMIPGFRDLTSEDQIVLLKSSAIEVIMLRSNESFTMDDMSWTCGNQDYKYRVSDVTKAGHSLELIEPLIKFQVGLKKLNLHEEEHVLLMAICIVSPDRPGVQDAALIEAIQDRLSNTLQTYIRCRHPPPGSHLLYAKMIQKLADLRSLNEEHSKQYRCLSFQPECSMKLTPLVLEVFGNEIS
Method in brief: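 Following 4 h attachment at 37C, VDR-bla cells (2,000 per well) received DMSO-dissolved compounds or controls. After 16 h incubation, LiveBLAzer B/G FRET substrate was added and fluorescence read 2 h later at room temperature.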

[8] = qHTS assay to identify small molecule agonists of the NFkB signaling pathway - cell viability counter screen (AID 1159515); also: series mostly up to about 61 µM; nearly all actives have a fitted effect of over 55% in size
Method in brief: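 Plate 2,000 NFkB-bla ME-180 cells/well; incubate overnight. Add compounds, 5 hr at 37 C. Add FRET substrate, 1.5 hr RT. Add CellTiter-Glo, 30 min RT; read luminescence.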

[9] = qHTS assay to identify small molecule agonists of the endoplasmic reticulum stress response signaling pathway (AID 1159516; active = well fitted activation curve with a large enough effect in the signal ratio in the repeat runs, not every such curve was filed as active; the % refers to the signal ratio)
Method in brief: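 Beta-lactamase expression from the ER stress response element in HeLa reporter cells is quantified with the LiveBLAzer B/G FRET substrate, read at 405 nm excitation after 2 hr at room temperature, following 5 hr compound treatment at 37 C.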

[10] = qHTS assay to identify small molecule agonists of the endoplasmic reticulum stress response signaling pathway - cell viability counter screen (AID 1159517); also: series mostly up to about 61 µM; nearly all actives have a fitted effect of over 50% in size
Method in brief: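 Cytotoxicity of test compounds toward ESRE-bla HeLa cells was assessed after 5 hr exposure. The luminescent CellTiter-Glo signal was measured 30 min after reagent addition.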

[11] = qHTS assay to identify small molecule antagonists of the retinoid-related orphan receptor gamma (ROR-gamma) signaling pathway - cell viability counter screen (AID 1159520; active = well fitted curve in the direction sought with a large enough effect in the repeat runs; an effect the other way counts as inactive or inconclusive; also: nearly all actives have a fitted effect of over 50% in size)
Method in brief: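 Tet-on ROR gamma CHO cells (1,000/well) were plated 4 hr, given compounds in DMSO for 2 hr at 37 C, then induced with 1 uM final doxycycline for 16 hr. Viability was read as ATP by CellTiter-Glo luminescence after 30 min.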

[12] = target: Nuclear receptor ROR-gamma (Homo sapiens) (UniProt P51449); test: qHTS assay to identify small molecule antagonists of the retinoid-related orphan receptor gamma (ROR-gamma) signaling pathway (AID 1159521; active = well fitted curve in the direction sought with a large enough effect in the repeat runs; an effect the other way counts as inactive or inconclusive)
Method in brief: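 CHO cells expressing RORγ under a TET-on promoter, luciferase under RORE control. Dox 1 uM final, 16 h; compounds added 2 h prior. Luminescence decrease measured.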

[13] = qHTS assay to identify small molecule agonists of the AP-1 signaling pathway - cell viability counter screen (AID 1159525); also: nearly all actives have a fitted effect of over 55% in size
Method in brief: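 Each titration point was normalised to DMSO and tetra n-octyl ammonium bromide controls. The read was Cell Titer Glo luminescence after 30 min at RT, following 5 h compound exposure of ME-180 AP-1-bla cells at 37 °C.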

[14] = qHTS assay to identify small molecule agonists of the AP-1 signaling pathway (AID 1159526)
[15] = target: Vitamin D3 receptor (Homo sapiens) (UniProt P11473); test: qHTS assay to identify small molecule antagonists of the vitamin D receptor (VDR) signaling pathway (AID 743223; active = well fitted inhibition curve with a large enough effect in the signal ratio in the repeat runs, not every such curve was filed as active; the % refers to the signal ratio)
Method in brief: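 Agonist 1alpha,25-dihydroxyvitamin D3 (3 nM in well) was added with each compound to VDR-bla cells preincubated 4 h. Cells stood 16 h at 37C, then FRET substrate 2 h at room temperature; fluorescence intensity recorded.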

[16] = qHTS assay to identify small molecule antagonists of the vitamin D receptor (VDR) signaling pathway - cell viability counter screen (AID 743225; active = well fitted curve in the direction sought with a large enough effect in the repeat runs; an effect the other way counts as inactive or inconclusive; also: nearly all actives have a fitted effect of over 50% in size)
Method in brief: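 Luminescent cell viability (CellTiter-Glo) in VDR-bla HEK 293T cells after 16 h compound exposure at 37C in the presence of 3 nM final 1-alpha,25-dihydroxy vitamin D3.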

[17] = target: Peroxisome proliferator-activated receptor delta (Homo sapiens) (UniProt Q03181); test: qHTS assay to identify small molecule agonists of the peroxisome proliferator-activated receptor delta (PPARd) signaling pathway (AID 743212);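 also: HEK293H cells with PPARd UAS beta-lactamase reporter GeneBLAzer system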
Peroxisome proliferator-activated receptor delta (Homo sapiens), sequence (Q03181 whole entry, looked up): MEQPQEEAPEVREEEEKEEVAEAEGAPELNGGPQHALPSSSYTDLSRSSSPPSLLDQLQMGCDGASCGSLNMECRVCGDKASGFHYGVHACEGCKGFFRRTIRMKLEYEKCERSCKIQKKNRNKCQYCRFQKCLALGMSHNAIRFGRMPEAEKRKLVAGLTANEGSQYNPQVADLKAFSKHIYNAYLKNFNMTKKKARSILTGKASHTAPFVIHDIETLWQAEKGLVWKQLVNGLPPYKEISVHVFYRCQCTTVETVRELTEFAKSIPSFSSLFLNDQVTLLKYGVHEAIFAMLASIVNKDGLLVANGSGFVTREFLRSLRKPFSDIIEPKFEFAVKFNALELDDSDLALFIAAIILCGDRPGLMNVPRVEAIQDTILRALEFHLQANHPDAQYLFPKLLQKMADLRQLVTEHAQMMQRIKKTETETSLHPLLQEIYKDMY
Method in brief: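 Beta-lactamase reporter read by fluorescence (LiveBLAzer B/G FRET, 2 h, room temperature). Test agents, in DMSO, incubated at 37 C with PPARd-bla HEK293H cells.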

[18] = target: Peroxisome proliferator-activated receptor delta (Homo sapiens) (UniProt Q03181); test: qHTS assay to identify small molecule antagonists of the peroxisome proliferator-activated receptor delta (PPARd) signaling pathway (AID 743215; active = well fitted inhibition curve with a large enough effect in the signal ratio in the repeat runs, not every such curve was filed as active; the % refers to the signal ratio;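 also: cells stimulated with agonist L165041 at 300 nM final during compound exposure; series mostly up to about 62 µM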)
Method in brief: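 Fluorescence from cleaved LiveBLAzer B/G FRET substrate (2 h, room temperature) reports PPARd-driven beta-lactamase in HEK293H UAS-bla cells. Cells had been treated 17 h at 37 C with compound plus 300 nM final L165041.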

[19] = qHTS assay to identify small molecule agonists of the vitamin D receptor (VDR) signaling pathway - cell viability counter screen (AID 743224; active = well fitted curve in the direction sought with a large enough effect in the repeat runs; an effect the other way counts as inactive or inconclusive)
Method in brief: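 In parallel with the bla FRET readout, cytotoxicity toward VDR-bla cells after 16 h compound exposure was assessed by CellTiter-Glo, with luminescence recorded after a 30 min room-temperature incubation.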

[20] = target: Retinoic acid receptor RXR-alpha (Homo sapiens) (UniProt P19793); test: qHTS assay to identify small molecule agonists of the RXR signaling pathway (AID 1159527); also: nearly all actives have a fitted effect of over 35% in size
Retinoic acid receptor RXR-alpha (Homo sapiens), sequence (P19793 whole entry, looked up): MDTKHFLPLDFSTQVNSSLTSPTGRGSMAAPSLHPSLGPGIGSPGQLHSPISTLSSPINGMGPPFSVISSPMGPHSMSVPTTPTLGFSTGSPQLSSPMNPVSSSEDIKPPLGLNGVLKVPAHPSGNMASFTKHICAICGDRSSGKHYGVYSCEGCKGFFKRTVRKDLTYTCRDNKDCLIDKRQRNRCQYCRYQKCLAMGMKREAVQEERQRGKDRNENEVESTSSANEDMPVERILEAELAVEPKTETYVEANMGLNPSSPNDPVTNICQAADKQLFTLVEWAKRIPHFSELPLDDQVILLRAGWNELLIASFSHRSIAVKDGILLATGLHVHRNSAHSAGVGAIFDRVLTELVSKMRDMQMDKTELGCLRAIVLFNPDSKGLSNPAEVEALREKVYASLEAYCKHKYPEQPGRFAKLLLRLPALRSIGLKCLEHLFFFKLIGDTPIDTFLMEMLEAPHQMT
Method in brief: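 Beta-lactamase reporter assay, agonist format. Engineered HEK 293T line, charcoal-stripped FBS at 2%, overnight (16 hr) exposure, fluorescence at 460 and 530 nm after 405 nm excitation.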

Measured: Potency

C=CC(C)(CCC=C(C)C)OC(=O)CC (stereo unspecified)
not listed: [15] | [16] | [17] | [18] | [19] | [20]
inactive: all other assays above

CNCC(O)c1ccc(O)c(O)c1 (stereo unspecified)
inactive: [4] | [6] | [15] | [16] | [8] | [9] | [10] | [11] | [12] | [13] | [14]

CC1=CC(=O)[C@H]2C[C@@H]1C2(C)C
not listed: [4] | [16] | [20]
inactive: all other assays above

O=C(O)CNC(=O)c1ccc(CO)o1
not listed: [1] | [2] | [3] | [5] | [7] | [15] | [16] | [19]
inactive: all other assays above

CCO[Si](OCC)(OCC)c1ccccc1
not listed: [1] | [2] | [17] | [18]
inactive: all other assays above

Cc1ccccc1N=C(N)N=C(N)N
not listed: [3] | [4] | [5] | [15] | [20]
inactive: all other assays above

COC(=O)Nc1ccc(Cl)c(Cl)c1
not listed: [4] | [13] | [15] | [16]
inactive: all other assays above

NCCCC(N)(C(=O)O)C(F)F (stereo unspecified)
not listed: [3] | [5] | [17] | [18] | [20]
inactive: all other assays above

C[N+]1(C)CCCC(OC(=O)C(O)(c2ccccc2)c2ccccc2)C1 (stereo unspecified)
not listed: [4] | [13] | [15] | [19]
inactive: all other assays above

[K+]
not listed: [15] | [16] | [20]
inactive: all other assays above

CC(=O)Oc1cccc(C)c1
not listed: [3] | [5] | [7] | [15] | [16] | [19] | [20]
inactive: all other assays above

CC(C)=CCC/C(C)=C/C#N
not listed: [1] | [7] | [15] | [17] | [18] | [20]
inactive: all other assays above

Cc1ccc(-c2ncc(Cl)cc2-c2ccc(S(C)(=O)=O)cc2)cn1
not listed: [1] | [7] | [17] | [18]
inactive: all other assays above

CC(C)C1CCC(O)CC1 (stereo unspecified)
not listed: [3] | [4] | [5] | [17] | [18] | [20]
inactive: all other assays above
